Screening results as filed in PubChem.
Most compounds without a hit are left out; they make up all but 4.6% or so of the library.
TIM10 inh: growth inhibitors of isogenic TIM10 control yeast, primary screen, counter-screen for tim10-1 yeast inhibitor project, luminescence, uHTS; S. cerevisiae TIM10 strain growth, BacTiter-Glo luminescence, 24 h; inhibition, % at 10 µM; 330,000 tested, 1.4% active;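 active means inhibition of 40% or more at the single tested concentration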;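 further: wild-type TIM10 isogenic control strain grown at permissive 25 °C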
tim10-1 inh: growth inhibitors of tim10-1 mutant yeast, primary screen, luminescence, uHTS; S. cerevisiae tim10-1 ts strain growth, BacTiter-Glo, 24 h; inhibition, % at 20 µM; 330,000 tested, 2.2% active; AID 463190, 2010;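 active means inhibition of at least 40%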;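 further: mutant grown at 25 °C; 0% = DMSO wells with yeast and 100% = wells holding no yeast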
PfHsp90 yeast 2: growth inhibition of PfHsp90-expressing yeast, primary screen, antimalarial PfHsp90 inhibitor project, S. cerevisiae, BacTiter-Glo luminescence, single point, set 2; BacTiter-Glo ATP, 48 h; yeast lacking PDR1 and PDR3 efflux regulators; 310,000 tested, 0.32% active; inhibition, % at 9.4 µM; AID 504621, 2011;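 active means every replicate shows inhibition above about 80%, whatever the replicate mean, limit read from the data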;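 further: 0% = DMSO neutral controls and 100% = 20 µM radicicol positive controls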
NLRP3 yeast inh: NALP3 inflammasome inhibitors in reconstituted yeast, primary screen, luminescence, uHTS. Yeast reconstituted NLRP3/ASC/caspase-1, beta-gal luminescence, 24 h. inhibition, % at 10 µM. 330,000 tested, 0.39% active. AID 2825, 2010;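 active means inhibition of 50% or more; inactive means inhibition below 50%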;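 further: plate controls were induced DMSO wells for no effect and uninduced yeast grown without galactose for full effect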
SKKanGAS inh: S. pyogenes SKKanGAS growth inhibitors in kanamycin, primary screen, streptokinase expression inhibitor project, SKKanGAS strain, BacTiter-Glo luminescence | inhibition, % at 7.5 µM | 6 h | 300,000 tested, 1.3% active | AID 1662, 2009;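 active means mean replicate score, as percent of positive control median, at least 50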;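 further: strain carries kanamycin resistance gene driven by streptokinase promoter and grows in 40 µg/ml kanamycin; loss of luminescence reflects streptokinase promoter inhibition or plain growth inhibition; 0% = median of DMSO wells and 100% = positive control at its reference dose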
tim23-1 inh: growth inhibitors of tim23-1 mutant yeast, primary screen, luminescence, uHTS | inhibition, % at 20 µM | 330,000 tested, 1.3% active | AID 463212, 2010 | S. cerevisiae tim23-1 growth, BacTiter-Glo luminescence, 24 h;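 active means growth inhibition of the mutant yeast at or above 50%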;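 further: temperature-sensitive mutant grown at 25 °C; plate controls were DMSO-treated mutant yeast for no effect and medium wells lacking yeast for full effect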
tim10-1 conf: growth inhibitors of tim10-1 mutant yeast, confirmation, single concentration, luminescence, S. cerevisiae; shares compounds with tim10-1 inh; S. cerevisiae tim10-1 ts strain growth, BacTiter-Glo, 24 h; inhibition, % at 20 µM; 7,400 tested, 56% active;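 active means inhibition of yeast growth at or above a set limit in either of two repeat tests at 20 µM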;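 further: tim10-1 mutant grown at permissive 25 °C to find synthetic lethal compounds; 0% = DMSO yeast wells and 100% = medium wells without yeast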
tim10 confirm: growth inhibitors of wild-type TIM10 yeast, confirmation, counter-screen for tim10-1 synthetic lethality project, single concentration, luminescence, S. cerevisiae; S. cerevisiae tim10 strain growth, BacTiter-Glo luminescence, 24 h; AID 463215, 2010; shares compounds with TIM10 inh; inhibition, % at 10 µM; 4,600 tested, 63% active;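 active means inhibition of yeast growth at or above a set limit in either of two replicates at 10 µM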;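 further: this counterscreen used the strain with wild-type TIM10; 0% = yeast with DMSO and 100% = medium wells lacking yeast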
tim23-1 conf: tim23-1 mutant yeast growth inhibitors, confirmation, luminescence, single concentration; 4,400 tested, 83% active; shares compounds with tim23-1 inh; S. cerevisiae tim23-1 growth, BacTiter-Glo luminescence, 24 h; AID 463218, 2010; inhibition, % at 20 µM;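 active means inhibition above about 39% in either of two replicate wells at 20 µM, limit read from the data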;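 further: temperature-sensitive tim23-1 mutant grown at 25 °C; 0% = DMSO wells with yeast and 100% = medium wells without yeast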
The depositor's hits bear a star; · = not tested or not shown.

SMILES | TIM10 inh | tim10-1 inh | PfHsp90 yeast 2 | NLRP3 yeast inh | SKKanGAS inh | tim23-1 inh | tim10-1 conf | tim10 confirm | tim23-1 conf
O=C(OCC(=O)N1CCN(C(=O)c2ccco2)CC1)c1cc(-c2ccc(F)cc2)nc2ccccc12 | -5 | 31 | 41 | -11 | 20 | 32 | · | · | ·
CCOC(=O)C1=C(CSc2nc(-c3ccncc3)ccc2C#N)OC(N)=C(C#N)C1c1cccnc1 (stereo unspecified) | 20 | 19 | -34 | -8 | 0 | 11 | · | · | ·
Nc1nc2nc(-c3cccs3)cc(C(F)(F)F)n2n1 | 13 | 12 | -17 | 7 | -1 | 4 | · | · | ·
CC(=O)Oc1c(-c2ccc(Br)o2)oc2ccccc2c1=O | 73* | 53* | -27 | 34 | 86* | 65* | 60* | 78* | 86*
O=C(Nc1nnc(-c2ccncc2)o1)c1ccccc1F | -5 | -6 | 17 | 17 | -1 | 8 | · | · | ·
CCN(CC)c1ccc2c(Cl)c(Br)c(=O)oc2c1 | 72* | 60* | · | 6 | -6 | 64* | 59* | 68* | 78*
N/C(=N\OC(=O)c1ccc(=O)n(Cc2ccc(Cl)cc2)c1)c1ccccn1 | 54* | 67* | · | -1 | 8 | 53* | 60* | 53* | 48*
CCSc1nnc(-c2ccc(C)cc2)c2ccccc12 | 44* | 55* | 1 | 35 | -9 | 64* | 49* | 9 | 70*
CC1=CC(=O)C=C(C)C1=NOc1ccccc1[N+](=O)[O-] | 72* | 78* | 27 | 2 | 3 | 66* | 76* | 18 | 83*
CCN(CC(=O)Nc1ccc(NC(C)=O)cc1)C(=O)C1COc2ccccc2O1 (stereo unspecified) | -1 | -27 | -17 | 7 | 4 | -5 | · | · | ·
CN(C(=O)c1ccccc1C(=O)OCC(=O)c1ccc(F)c(F)c1)C1CCCCC1 | 18 | 16 | · | 8 | · | 29 | · | · | ·
COc1ccc(-c2n[nH]c(C)c2-c2cnn(-c3ccccc3)c2)c(O)c1 | 50* | 51* | 23 | 21 | -2 | 60* | 42* | 44* | 50*
CSc1nnc2n(C)c3c(c(=O)n12)C1(CCCC1)Cc1ccccc1-3 | 40* | 45* | 9 | -37 | 21 | 62* | 30 | 35* | 50*
C=CC[n+]1c(-c2ccc(Cl)cc2Cl)csc1Nc1ccc(NC(C)=O)cc1 | 37 | 60* | -10 | 22 | 9 | 67* | 58* | · | 78*
Cc1onc(-c2ccccc2)c1C(=O)OCC(=O)N(C)c1ccccc1 | 8 | 15 | 14 | 19 | · | 41 | · | · | ·
CCN(CC)CCN(C(=O)c1ccc2c(c1)CCCC2)c1nc2cc(OC)c(OC)cc2s1 | 49* | 61* | -20 | 28 | -4 | 66* | 40* | 46* | 61*
Cc1ccnc(NC(=O)c2cc([N+](=O)[O-])cc([N+](=O)[O-])c2)c1 | 26 | 13 | -42 | 14 | -2 | 25 | · | · | ·
Fc1ccc(CCNC(=S)Nc2ccc(F)c(Cl)c2)cc1 | 41* | 52* | 0 | 34 | 22 | 55* | 66* | 27 | 75*
O=C1c2ccccc2C(Nc2ccc(Cl)cn2)N1Cc1ccccc1 (stereo unspecified) | 42* | 44* | -30 | 19 | 7 | 56* | 29 | 46* | 54*
O=[N+]([O-])c1c(Nc2ccccn2)cc(Cl)c2nonc12 | 95* | 94* | 108* | 39 | 16 | 94* | 94* | 100* | 96*
COc1ccc(NC(=O)c2cccc(Cn3cc(Br)cn3)c2)cn1 | 21 | 22 | -8 | 24 | 9 | 15 | · | · | ·
O=C(Nc1ccccc1Cl)c1ccccc1Oc1ccc(C(F)(F)F)cc1[N+](=O)[O-] | 12 | 44* | -12 | 13 | 19 | 56* | 36* | · | 51*
CCCNC(=O)CSc1nc(COc2ccccc2)nc2ccccc12 | -21 | 24 | 9 | 42 | -21 | 11 | · | · | ·
O=C1S/C(=C\c2ccc(N3CCOCC3)o2)C(=O)N1c1ccccc1 | 14 | 12 | -127 | 1 | -10 | 15 | · | · | ·
Cc1cccc(NCc2ccc(O)c3ncccc23)c1C | 13 | 2 | 18 | -23 | 11 | -7 | · | · | ·
SMILES | TIM10 inh | tim10-1 inh | PfHsp90 yeast 2 | NLRP3 yeast inh | SKKanGAS inh | tim23-1 inh | tim10-1 conf | tim10 confirm | tim23-1 conf
Brc1cc2c(cc1-c1nc3ccccc3s1)OCO2 | 6 | 8 | 6 | 20 | -1 | 8 | · | · | ·
COc1ccc(/C=C/C(=O)c2cc(F)ccc2OC(=O)c2ccc(OC)c(OC)c2)cc1OC | 54* | 50* | 6 | 15 | 0 | 52* | 46* | 29 | 56*
CCOC(=O)Oc1ccc2c(=O)c(Oc3cccc(C)c3)coc2c1 | 41* | 56* | · | -28 | -1 | 55* | 48* | 41* | 59*
COc1ccc2cc3cc(C(=O)NC4CC4)sc3nc2c1 | 15 | 4 | -5 | 19 | -3 | 3 | · | · | ·
Cc1cc(C(=O)NCC23CC4CC(CC(C4)C2)C3)c(C)o1 | 40* | 45* | · | 26 | -4 | 45 | 27 | 34* | ·
COc1ccc(OC)c(C(C(=O)NC2CCCCC2)N(C(=O)c2ccccn2)c2cccnc2)c1 (stereo unspecified) | -6 | -8 | -83 | 9 | 0 | 5 | · | · | ·
COc1ccc(S(=O)(=O)N/N=C(/C)c2ccco2)cc1 | 4 | -1 | -1 | -9 | -13 | 2 | · | · | ·
COc1ccc(CCNS(=O)(=O)c2ccc3c(c2)OCCO3)cc1 | 49* | 50* | 8 | 14 | -6 | 59* | 42* | -30 | 56*
CC(C)(C)c1nn(-c2ccccc2)c2[nH]c(=O)c(C=O)cc12 | 72* | -23 | 120* | 25 | 4 | 80* | · | 91* | -44
NS(=O)(=O)c1ccc(NCc2ccccc2OCc2ccc(F)cc2)cc1 | 9 | 44* | · | 1 | 8 | 38 | 19 | · | ·
